According to PubChem BioAssay (NCATS):
Inconclusive results are not listed. Activity calls are given as the source filed them. Calls follow the shape of the dose curve; as a rule, active = well fitted curve in the direction sought with a large enough effect; inconclusive = small, poorly fitted or top-dose-only effect, or another doubt; inactive = no such curve, though single readings can be large; an effect the other way counts as inactive or inconclusive.

Key:
[1] = OV-KATE Cancer Cell Toxicity qHTS against the NCATS CANVASS Library (AID 1347345); conditions: OV-KATE cells viability, CellTiter-Glo luminescence, 72 h; series mostly up to 12.8 µM
How it was run: (§1)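 1000 cells/well seeded and rested 4 h at 37 °C before pin transfer of compounds in an 11-pnt series. Exposure 72 h at 37 °C/5% CO2; viability by CellTiter-Glo luminescence after 15 min at room temperature.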

[2] = HPAF-II Cancer Cell Toxicity qHTS against the NCATS CANVASS Library (AID 1347346); conditions: HPAF-II viability, CellTiter-Glo ATP luminescence, 72 h; series mostly up to 12.8 µM; also: nearly all actives have a fitted effect of over 55% in size
How it was run: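 Cytotoxicity in HPAF-II pancreatic cancer cells: 72 h treatment across 11 concentrations, ATP-based CellTiter-Glo luminescence endpoint.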

[3] = UWB1.289 Cancer Cell Toxicity qHTS against the NCATS CANVASS Library (AID 1347347); conditions: UWB1.289 viability, CellTiter-Glo luminescence, 72 h; series mostly up to 12.8 µM; also: nearly all actives have a fitted effect of over 60% in size
How it was run: as §1

[4] = OV-SAHO Cancer Cell Toxicity qHTS against the NCATS CANVASS Library (AID 1347348); conditions: OV-SAHO viability, CellTiter-Glo luminescence, 72 h; series mostly up to 12.8 µM; also: nearly all actives have a fitted effect of over 55% in size
How it was run: as §1

[5] = Panc-1005 Cancer Cell Toxicity qHTS against the NCATS CANVASS Library (AID 1347349); conditions: Panc-1005 viability, CellTiter-Glo luminescence, 72 h; series mostly up to 12.8 µM; also: nearly all actives have a fitted effect of over 60% in size
How it was run: as §1

[6] = SW1088 Cancer Cell Toxicity qHTS against the NCATS CANVASS Library (AID 1347350); conditions: SW1088 viability, CellTiter-Glo luminescence, 72 h; series mostly up to 12.8 µM; also: nearly all actives have a fitted effect of over 75% in size
How it was run: as §1

[7] = U-118MG Cancer Cell Toxicity qHTS against the NCATS CANVASS Library (AID 1347351); conditions: U-118MG viability, CellTiter-Glo luminescence, 72 h; series mostly up to 12.8 µM
How it was run: as §1

[8] = COV-362 Cancer Cell Toxicity qHTS against the NCATS CANVASS Library (AID 1347352); conditions: COV-362 viability, CellTiter-Glo luminescence, 72 h; series mostly up to 12.8 µM
How it was run: (§2)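 qHTS cytotoxicity: compounds tested in 11 concentrations on 1000 seeded cells per well over 72 h; bortezomib served as control; signal from CellTiter-Glo luminescence.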

[9] = A2780 Cisplatin Sensitive Ovarian Cancer Cell Toxicity qHTS against the NCATS CANVASS Library (AID 1347353); conditions: A2780 ovarian cancer viability, ATPLite luminescence, 72 h; at 15.4 µM (top of the series); also: nearly all actives have a fitted effect of over 60% in size
How it was run: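 Seventy-two-hour exposure of cisplatin-sensitive A2780 ovarian cells to an 11-concentration qHTS series; cytotoxicity is inferred from loss of ATPLite luminescence. Bortezomib titration served as positive control.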

[10] = UWB1.289-WTBRCA1 Cancer Cell Toxicity qHTS against the NCATS CANVASS Library (AID 1347354); conditions: UWB1.289-WTBRCA1 viability, CellTiter-Glo luminescence, 72 h; series mostly up to 12.8 µM
How it was run: as §2

[11] = HEK-293 Cancer Cell Toxicity qHTS against the NCATS CANVASS Library (AID 1347355); conditions: HEK-293 viability, CellTiter-Glo luminescence, 72 h; at 15.4 µM (top of the series); also: nearly all actives have a fitted effect of over 65% in size
How it was run: as §2

[12] = HPAF-II 24hr Apoptosis Induction qHTS against the NCATS CANVASS Library (AID 1347356); conditions: HPAF-II caspase-3/7 Caspase-Glo luminescence; series mostly up to 15.4 µM
How it was run: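 Apoptosis induction in HPAF-II pancreatic cancer cells is measured as caspase-3/7 luminescence after a 24-hour exposure to compounds.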

[13] = HEK293 18hr Apoptosis Induction qHTS against the NCATS CANVASS Library (AID 1347357); conditions: HEK293 caspase-3/7 Caspase-Glo luminescence; series mostly up to 15.4 µM
How it was run: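 HEK293 cells (500 per well, DMEM with 10% FBS) were treated with natural products, incubated 18 hours at 37 degrees C, then caspase-3/7 activity was read by Caspase-Glo luminescence after 15 min at room temperature.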

[14] = HPAF-II 12hr Apoptosis Induction qHTS against the NCATS CANVASS Library (AID 1347358); conditions: HPAF-II caspase-3/7 Caspase-Glo luminescence; series mostly up to 15.4 µM
How it was run: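 Apoptosis in HPAF-II pancreatic cancer cells is scored as caspase 3/7 luminescence following a 12-hour exposure to an 11-point compound series.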

[15] = HEK293 24hr Apoptosis Induction qHTS against the NCATS CANVASS Library (AID 1347359); conditions: HEK293 caspase-3/7 activation, Caspase-Glo luminescence; series mostly up to 15.4 µM
How it was run: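 HEK293 cells (500/well, DMEM + 10% FBS) were exposed to compounds in an 11-point series for 24 hours at 37 degrees C, then caspase-3/7 activity was read by Caspase-Glo DEVD luciferase luminescence after 15 min.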

[16] = HPAF-II 18hr Apoptosis Induction qHTS against the NCATS CANVASS Library (AID 1347360); conditions: HPAF-II caspase-3/7 luminescence; series mostly up to 15.4 µM
How it was run: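 HPAF-II cells (500/well, DMEM + 10% FBS) were exposed to compounds for 18 hours at 37 degrees C. Caspase-3/7 activity was then read by Caspase-Glo 3/7 luminescence after 15 min at room temperature.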

[17] = HEK293 12hr Apoptosis Induction qHTS against the NCATS CANVASS Library (AID 1347361); conditions: HEK293 caspase-3/7 Caspase-Glo luminescence; series mostly up to 15.4 µM
How it was run: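 Read-out: Caspase-Glo 3/7 luminescence (DEVD substrate), 15 min RT. Preceded by 12 h compound exposure of HEK293, 500 cells/well, 11-pt qHTS titration; doxorubicin titration as control.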

[18] = tested on: NAD(P)H diaphorase (Clostridium kluyveri); test: Diaphorse counterscreen qHTS: Assay Interference Panel against the NCATS CANVASS Library (AID 1347362); conditions: Diaphorase enzyme, resazurin to resorufin fluorescence; series mostly up to 19.2 µM
How it was run: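 Clostridium kluyveri diaphorase in PBS with 0.01% Tween-20 was preincubated 15 min at room temperature in the dark with compounds (11-point series). Resorufin fluorescence (ex 525/20, em 598/25) was read 5 min after adding resazurin/NADH.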

[19] = molecular target: Luciferin 4-monooxygenase (Photinus pyralis) (UniProt P08659); test: Firefly luciferase counterscreen qHTS: Assay Interference Panel against the NCATS CANVASS Library (AID 1347363); conditions: purified firefly luciferase, luminescence inhibition, 5 min; series mostly up to 19.2 µM
How it was run: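 Purified P. pyralis luciferase was added to compounds (11-point series) preincubated 15 min at room temperature with substrate containing 0.013 mM D-luciferin and 0.013 mM ATP; luminescence was read after 5 min.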

[20] = KB-8-5-11 Cancer Cell Toxicity qHTS against the NCATS CANVASS Library (AID 1347364); conditions: KB-8-5-11 MDR cells viability, CellTiter-Glo, 72 h; at 15.4 µM (top of the series); also: nearly all actives have a fitted effect of over 75% in size
How it was run: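 Natural products were titrated in 11 points onto KB-8-5-11 cells, 500 per well, and cytotoxicity was scored from CellTiter-Glo luminescence after 72 hr culture.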

Measured: outcome

Chain of Luciferin 4-monooxygenase (Photinus pyralis) (P08659 whole entry, looked up): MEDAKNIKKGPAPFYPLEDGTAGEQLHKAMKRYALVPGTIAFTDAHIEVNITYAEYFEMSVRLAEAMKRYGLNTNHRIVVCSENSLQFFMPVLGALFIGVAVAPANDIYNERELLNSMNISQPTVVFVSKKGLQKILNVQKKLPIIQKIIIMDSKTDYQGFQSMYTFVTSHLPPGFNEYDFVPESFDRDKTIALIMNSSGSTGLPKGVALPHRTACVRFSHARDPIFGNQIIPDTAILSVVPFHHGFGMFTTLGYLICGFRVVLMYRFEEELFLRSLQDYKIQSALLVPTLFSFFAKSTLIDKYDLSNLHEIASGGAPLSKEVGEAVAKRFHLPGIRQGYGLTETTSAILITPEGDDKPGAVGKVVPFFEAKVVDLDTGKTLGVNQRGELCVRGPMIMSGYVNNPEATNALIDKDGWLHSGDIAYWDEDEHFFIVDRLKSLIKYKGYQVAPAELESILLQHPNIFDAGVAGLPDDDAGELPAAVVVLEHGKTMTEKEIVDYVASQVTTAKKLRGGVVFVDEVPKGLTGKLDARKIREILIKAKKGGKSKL

C[C@@H]1O[C@@H](OC[C@H]2O[C@@H](Oc3c(-c4ccc(O)c(O)c4)oc4cc(O)cc(O)c4c3=O)[C@H](O)[C@@H](O)[C@@H]2O)[C@H](O)[C@H](O)[C@H]1O
inactive: all assays above
